Drawing on PubChem BioAssay (EPA / NIEHS), this text covers outcome and AC50 for 35 compounds.

Inconclusive results are not listed. The source made the active and inactive calls. Rule for the calls: active = hit-call score of the fitted dose curve at least 0.9, where 1 is the maximum; inconclusive = response in the unintended direction; inactive = score below 0.9.

The first assay is described as follows: ACEA_AR_antagonist_AUC_viability: ACEA Biosciences xCELLigence Real-Time Cell Analysis on Androgen Receptor Antagonism for Viability (AID 2283776).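 Note: area under impedance growth curve at 80 h after dosing as viability; hits lower the growth signal relative to DMSO meaning cytotoxicity.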 Put shortly:
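22Rv1 human prostate cancer cells were seeded on electrode plates, monitored overnight, then exposed to eight 1:4 dilutions from 100 uM final. Impedance-based growth kinetics at 80 h gave an AUC viability endpoint normalized to DMSO.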
For `CC(C)c1ccc2cc(C(C)C)ccc2c1`, the outcome was inactive.
Regarding `NC(=O)N=NC(N)=O`, the AC50 was 4.59 µM (active).
In the case of `CCCc1ccc(OC)cc1`, the compound was called inactive.
The same measure, in the same setting: in the case of `CC(C)(C)c1ccc(N)cc1` it was “inactive”.
Take `CCN(CCC#N)c1ccc(N=Nc2c(Cl)cc([N+](=O)[O-])cc2Cl)cc1`: the AC50 was 3.41 µM (active).
`CCCCCCCCCCCCCOP(=O)(O)O`: the compound was called inactive.
For `CCCCCCCC[N+](C)(CCCCCCCC)CCCCCCCC`, the AC50 was 0.925 µM (active).
Consider `O=C(O)CCCC[C@@H]1SC[C@@H]2NC(=O)N[C@@H]21`, for which the call was inactive.
For the compound `CCCCC/C=C\CCC=O`, the outcome was inactive.
For `O=S(=O)(O)c1ccccc1C=Cc1ccc(-c2ccc(C=Cc3ccccc3S(=O)(=O)O)cc2)cc1`, the outcome was inactive.
Same read-out and setting: the result for `CC1=NN(c2cc(S(=O)(=O)O)ccc2Cl)C(=O)C1N=Nc1ccccc1` (stereo unspecified) reads “inactive”.
As for `Oc1ccc(Cl)cc1Cc1cc(Cl)ccc1O`, the concentration at half-maximal activity (AC50) is 8.53 µM (active).

Another assay can be described thus: ACEA_ER_AUC_viability: ACEA Biosciences xCELLigence Real-Time Cell Analysis on Estrogen Receptor Agonism for Viability (AID 2283782).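 Note: hit means loss of impedance signal meaning reduced cell growth or viability.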 Put shortly: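 Viability endpoint: reduced impedance area under the curve relative to DMSO, recorded by real-time electrode sensing over ~80 h of continuous exposure. Duplicate plates of T47D in hormone-depleted medium; eight concentrations, 1:4 dilutions, 100 uM maximum.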
Regarding `CC(=O)Oc1ccc(C)cc1`, the compound was called inactive.
On the same count and under the same terms, in the case of `NC(=O)N=NC(N)=O` it was “inactive”; in that of `Cc1ccc(C(C)(C)C)cc1`, “inactive”; in that of `CCCc1ccc(OC)cc1`, “inactive”.
The same measure, in the same setting: the result for `O=C(OCC1CCC2OC2C1)C1CCC2OC2C1` (stereo unspecified) reads “inactive”; that for `CC(C)(C)c1ccc(N)cc1`, “inactive”.
On the same count and under the same terms, in the case of `CC1(C)S[C@@H]2[C@H](NC(=O)COc3ccccc3)C(=O)N2[C@H]1C(=O)O` it was “inactive”.
As for `CC(C)CCCC(C)CC=O` (stereo unspecified), the compound was called inactive.
As for `CCCCCCCCC(=O)OCC`, the AC50 is 50 µM (active).
With `CCN(CCC#N)c1ccc(N=Nc2c(Cl)cc([N+](=O)[O-])cc2Cl)cc1`, the call was inactive.
As to `CCCCCCCCCCCCCOP(=O)(O)O`, the AC50 is 48.7 µM (active).
On the same count and under the same terms, in the case of `CC(C)C(=O)C(C)C` it was 19.7 µM (active).
Same read-out and setting: the result for `C=CCCCCCCCCC(=O)OCCCC` reads 50 µM (active); that for `FC(F)(F)C(=NOCC1OCCO1)c1ccc(Cl)cc1`, 74.9 µM (active).
For `Cc1ccc(N)c([N+](=O)[O-])c1`, the compound was called inactive.
For `S=C(NC1CCCCC1)NC1CCCCC1`, the call was inactive.
With `CCCCCCCC[N+](C)(CCCCCCCC)CCCCCCCC`, the AC50 was 1.92 µM (active).
Turning to `O=C(O)CCCC[C@@H]1SC[C@@H]2NC(=O)N[C@@H]21`, the compound was called inactive.
As to `COCCOCCOCCOCCOC`, the call was inactive.
Consider `CC(=O)CC(N)=O`, for which the call was inactive.
The same measure, in the same setting: the result for `CCCCC/C=C\CCC=O` reads “inactive”; that for `O=S(=O)(O)c1ccccc1C=Cc1ccc(-c2ccc(C=Cc3ccccc3S(=O)(=O)O)cc2)cc1`, “inactive”; that for `O=[N+]([O-])c1ccc(CO)cc1`, “inactive”.
On to `CCO[Si](CCCN=C=O)(OCC)OCC`, for which the compound was called inactive.
On the same count and under the same terms, in the case of `CC/C=C\CCOC(=O)CCCCC` it was “inactive”; in that of `C=COCCCC`, “inactive”; in that of `CC(C)C1=CC2=CC[C@@H]3[C@](C)(CCC[C@@]3(C)C(=O)O)[C@H]2CC1`, “inactive”.
On to `CC1=NN(c2cc(S(=O)(=O)O)ccc2Cl)C(=O)C1N=Nc1ccccc1` (stereo unspecified), for which the result was inactive.
As for `Cc1ccc(OC(=O)CC(C)C)cc1`, the AC50 is 73.8 µM (active).
As for `Oc1ccc(Cl)cc1Cc1cc(Cl)ccc1O`, the half-maximal activity concentration (AC50) is 17.7 µM (active).
For `CCCCCCCCCCOC(C)=O`, the compound was called inactive.
Still for that read-out and setting: in the case of `CCOc1nc(F)cc2nc(S(=O)(=O)Nc3c(Cl)cccc3C(=O)OC)nn12` it was “inactive”.
The same measure, in the same setting: the result for `O=C1CCCC(=O)O1` reads “inactive”; that for `O=c1n(CCO)c(=O)n(CCO)c(=O)n1CCO`, “inactive”.
